Reference: PubChem BioAssay AID1259416 (Broad Institute, 2018)
Where “and” joins values, the source holds several entries; their conditions need not be identical. Equal entries are not always repeated. Screen size: about 69,000 compounds; about 2,600 (3.8%) were called active. Cut-off read from the data, not from the text of the source: active = activity change below about -70% (passing the limit was not always enough); inconclusive = no clear call, values can overlap the other calls. The list comes from a sample in which actives are over-represented; it also holds similar structures and randomly drawn compounds. A structure can be active in one record and inactive in another.

experiment: inhibitors of Toxoplasma growth in IFN-γ-primed hosts – cell-based, primary screen (AID 1259416); conditions: Toxoplasma gondii growth in IFN-gamma-treated host cells; stronger effect = lower value; concentration not given here;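 note: host cells are HeLa cells infected with Toxoplasma gondii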

| SMILES | activity change, negative = inhibition |
| --- | --- |
| COc1ccc(-c2[nH]ncc2CNC(=O)Cc2cccnc2)cc1 | -20.6% (inactive) |
| C[C@@H]1CN([C@H](C)CO)C(=O)c2cc(NC(=O)Cc3ccccc3)ccc2O[C@@H](C)CCCCO[C@@H]1CN(C)Cc1ccncc1 | 31.6% (inactive) |
| Cc1cc(C)c(C#N)c(Sc2ccc(Cl)cc2)n1 | -73.5% (active) |
| O=C1CC(c2cccnc2)c2cnn(CC3CC3)c2N1 (stereo not given) | 6.49% (inactive) |
| Cc1ccc(-c2cc(C(=O)Nc3ccc4c(c3)N(S(C)(=O)=O)CCC4)[nH]n2)cc1 | -78.5% (active) |
| O=C1CCCCC(=O)c2ccccc2N1 | -17.8% (inactive) |
| CCCc1ccc(N2C(=O)C3CCC(C)CC3C2=O)cc1 (stereo not given) | 7.51% (inactive) |
| CCOC(=O)c1cccnc1-c1ccc(OC)nc1 | 14.5% (inactive) |
| Cc1cc(C(=O)N2CCCC(N(C)C)CC2)sc1C (stereo not given) | 8.26% (inactive) |
| O=C(Cc1ccccc1)NCCc1nc(N2CCOCC2)ncc1C(=O)N1CCCC1 | 8.84% (inactive) |
| COc1ccc(C)cc1NC(=O)C(=O)NCCc1sc(-c2ccc(F)cc2)nc1C | 0.139% (inactive) |
| CNc1ccc(Cl)cc1C(=O)NCCN(C)S(C)(=O)=O | -31% (inactive) |
| O=C(Nc1ccc(F)cc1F)c1c(O)c2ccccc2n(-c2ccccc2)c1=O | 24% (inactive) |
| CC1(C)Cc2cc(-c3cncn3CCNC3CCS(=O)(=O)C3)ccc2O1 (stereo not given) | 2.55% (inactive) |
| COc1ccc(Cl)cc1S(=O)(=O)N1CCC(c2nc(C(=O)N(C)C)c(C)o2)CC1 | -56% (inactive) |
| O=C(Nc1cccnc1)c1cc2c(s1)-c1ccccc1CC2 | -101% (active) |
| CN(Cc1cccnc1)C1COC2(CCN(Cc3cccs3)CC2)C1 (stereo not given) | 1.79% (inactive) |
| Cc1ccc(NC(=O)c2c(O)c3cccnc3n(-c3cccc(F)c3)c2=O)cc1F | 126% (inactive) |
| COC(=O)Nc1nc2ccc(C(=O)C3CC3)cc2[nH]1 | -69.3% (inactive) |
| CC1CCCCC12NC(=O)N(CC(=O)N1CCN(Cc3ccccn3)CC1)C2=O (stereo not given) | 13.9% (inactive) |
| Cc1nc(N)nc(C)c1CC(=O)N1CCC2(CCOCC2)CC1 | -82.2% (active) |
| C[C@@H]1CN([C@@H](C)CO)C(=O)c2cc(NS(=O)(=O)c3ccccc3)ccc2O[C@@H](C)CCCCO[C@H]1CN(C)C(=O)C1CCCCC1 | -14.8% (inactive) |
| C[C@H]1CN([C@@H](C)CO)C(=O)c2cccc(NC(=O)c3ccc(-c4nccs4)cc3)c2O[C@@H]1CN(C)C(=O)Nc1ccc(C(F)(F)F)cc1 | -80.3% (active) |

| SMILES | activity change, negative = inhibition |
| --- | --- |
| CCS(=O)(=O)N1CCC2(CC1)CN(S(=O)(=O)c1ccc(C)cc1)[C@H](CO)c1[nH]c3cc(OC)ccc3c12 | 268% (inactive) |
| Cc1cc(C(=O)N2CCc3c(COCCN(C)C)cncc3C2)no1 | -28.8% (inactive) |
| O=C(N[C@H]1C[C@H]2C(=O)NCC(=O)N2C1)c1cccc(Cn2cccn2)c1 | -5.16% (inactive) |
| COc1ccc(-c2nc3c(s2)CN(S(=O)(=O)c2cccc(Cl)c2C)CC3)cc1 | -94.8% (active) |
| Cc1cnn(Cc2nc(-c3ccc(NC(=O)c4cc(F)ccc4F)cc3)oc2C)c1 | -88.5% (active) |
| Cc1ccc(CNC(=O)c2nc(Nc3ccc(C)cc3)c3ccccc3n2)cc1 | 40.8% (inactive) |
| Cc1ccc(C(=O)N2CCC3(CC2)C(=O)N(C)CCN3CC2CC2)cn1 | 1.05% (inactive) |
| CCN(CC)c1ncnc2c1cnn2CC(=O)NCc1ccccc1 | -95.8% (active) |
| COCCN1C(=O)CCc2cc(NC(=O)CC(C)(C)C)ccc21 | 3.59% (inactive) |
| Cc1ccc(S(=O)(=O)Nc2ccc3c(c2)C(=O)N([C@H](C)CO)C[C@@H](C)[C@H](CN(C)S(=O)(=O)c2cccs2)OCCCC[C@@H](C)O3)cc1 | -131% (active) |
| CCCC1CCC(c2ccc(-c3ccc(CC)cn3)cc2F)CC1 (stereo not given) | -76% (active) |
| COc1ccccc1NC(=O)c1nnn(Cc2nc(-c3ccc(C)cc3)oc2C)c1C | -82.9% (active) |
| O=C(C1CC=CC1)N1CCC2(CCN(Cc3cccc(F)c3)CC2)C1 | -9.86% (inactive) |
| O=S(=O)(NC[C@H]1[C@H](c2ccccc2)[C@H](CO)N1CC1CC1)c1ccccc1 | 14.7% (inactive) |
| Cc1noc(C)c1S(=O)(=O)N(C)C[C@@H]1OCCCC[C@H](C)Oc2ccc(NC(=O)CCC(F)(F)F)cc2C(=O)N([C@H](C)CO)C[C@H]1C | 94.9% (inactive) |
| O=C1c2cc(OCCN3CCCCC3)ccc2-c2ccc(OCCN3CCCCC3)cc21 | -90% (active) |
| O=C(Nc1cccc(N2CCCCS2(=O)=O)c1)c1ccc(-n2cccn2)nc1 | 6.32% (inactive) |
| Cc1noc(C)c1S(=O)(=O)Nc1ccc2c(c1)C(=O)N([C@@H](C)CO)C[C@H](C)[C@@H](CN(C)C(=O)Nc1cccc3ccccc13)OCCCC[C@H](C)O2 | 141% (inactive) |
| Cc1cc(C)c(/C=C2\C(=O)Nc3ccccc32)[nH]1 | 22% (inactive) and -75.5% (active) |
| Cc1cccc(Nc2nc(C(=O)Nc3cccc(Cl)c3C)nc3ccccc23)c1 | -75.4% (active) |
| C=CCN(Cc1ccccc1Cl)C(=O)c1ccc(CN(C)C)o1 | -46.3% (inactive) |
| CN1C[C@@H]2C3(CCN(C(=O)Nc4ccccc4)CC3)CC[C@@]2(C(=O)N2CCCC2)C1 | 6.69% (inactive) |
| CN1C(=O)c2cc(NS(=O)(=O)c3ccccc3F)ccc2OC[C@@H]2O[C@@H](CC(=O)NC3Cc4ccccc4C3)CC[C@@H]21 | -28.5% (inactive) |

| SMILES | activity change, negative = inhibition |
| --- | --- |
| O=C(c1nc2sccn2c1CN1CCC(c2ccccc2Cl)C1)N1CCCCC1 (stereo not given) | 1.45% (inactive) |
| COc1cc2c(cc1CNCC(=O)Nc1ccc(C)cc1C)OCCO2 | -7.55% (inactive) |
| O=C(/C=C/c1ccc2c(c1)OCO2)NCc1ccc(F)cc1 | 2.56% (inactive) |
| O=C(NCc1ccccc1F)c1c(O)c2cccnc2n(-c2cccc(F)c2)c1=O | -102% (active) |
| COc1cccc(-n2c(=O)c(C(=O)NC(C)c3ccccc3)c(O)c3cccnc32)c1 (stereo not given) | -12.7% (inactive) |
| CC1=C(C(=O)NCCCN2CC(C)CC(C)C2)C2(CCN(Cc3ccccc3)CC2)OC1=O (stereo not given) | -65.1% (inactive) |
| O=C(Nc1ccccc1Oc1ccc(F)cc1)C1CC(=O)N(Cc2cccnc2)C1 (stereo not given) | 18.8% (inactive) |
| COc1cccc(-c2nc3c(s2)CN(C(=O)Nc2ccc(C)c(F)c2)CC3)c1 | -89.9% (active) |
| N#Cc1ccc(C(=O)N2CCC3C2CCC(=O)N3c2cccnc2)cc1 (stereo not given) | -20.1% (inactive) |
| Cc1cc(C)cc(NC(=O)N2CCC3(CC2)Nc2ccccc2-n2cccc23)c1 | 295% (inactive) |
| O=C(Cn1ncc2c(N3CCCC3)ncnc21)NCc1ccccc1 | 10.5% (inactive) |
| Cc1nn(C)cc1-c1c(-c2ccccc2)ncn1CCNC(=O)c1ccncc1 | -3.05% (inactive) |
| CC(C(=O)NC1CC1)N1CCc2[nH]nc(-c3ccc(-c4ccccc4)cc3)c2C1 (stereo not given) | 13.6% (inactive) |
| CC(C)NC(=O)N(C)C[C@H]1Oc2c(NS(=O)(=O)c3cccs3)cccc2C(=O)N([C@H](C)CO)C[C@H]1C | -14.3% (inactive) |
| CCOCCn1nc(C)cc1C(=O)N1CCCC2(CNC(=O)O2)C1 (stereo not given) | -0.947% (inactive) |
| O=C(COc1ccc(C(=O)c2ccccc2)cc1)NC1CCN(Cc2ccccc2)CC1 | 25.7% (inactive) |
| COC(=O)c1cc(NC(=O)S(=O)(=O)c2ccccc2)cc(C(=O)OC)c1 | 86.5% (inactive) |
| COCCN1CC[C@@H]2C[C@@H](C(=O)N3CCCCO3)O[C@@H]2C1 | -6.09% (inactive) |
| O=C(CCn1cnnn1)NCc1cnn2ccccc12 | 1.34% (inactive) |
| Cc1ccc2oc(=O)n(CCC(=O)N3[C@@H]4CC[C@H]3CNC(=O)C4)c2c1 | -11.3% (inactive) |
| CN(C)C(=O)N1CCc2ncnc(C3CCOC3)c2CC1 (stereo not given) | 1.98% (inactive) |
| O=C(Cn1c(=O)cc(C(=O)N2CCCCC2)c2ccccc21)NC1CCCC1 | 11.6% (inactive) |
| COc1cccc(NC(=O)N2CCC3(CC2)CC(=O)c2ccccc2O3)c1 | -5.86% (inactive) |

| SMILES | activity change, negative = inhibition |
| --- | --- |
| Cc1ccc(NC(=O)NCC(c2cccnc2)c2c[nH]c3ccccc23)cc1F (stereo not given) | 41.3% (inactive) |
| Clc1cccc(CN2CC3CCCC(C2)C3N2CCOCC2)c1Cl (stereo not given) | 9.4% (inactive) |
| COc1cccc(C2=NN(C(=O)C(C)C)C(O)(C(F)(F)F)C2)c1 (stereo not given) | -0.0765% (inactive) |
| CN1C(=O)CCc2cc(C(=O)NCc3cccc(Cl)c3)ccc21 | -50% (inactive) |
| Cc1nc(SCC(=O)Nc2cccc(C(F)(F)F)c2)oc1C | 21% (inactive) |
| Cc1nc2cc(C(=O)NC3(c4ccc5c(c4)OCO5)CCCC3)ccc2s1 | -5.47% (inactive) |
| COc1ccc(-n2c(=O)c(C(=O)Nc3ccccc3C)c(O)c3cccnc32)cc1 | 33.1% (inactive) |
| O=C1CCc2cc(S(=O)(=O)Nc3cccc(Cl)c3)cc3c2N1CC3 | -27.2% (inactive) |
| COc1ccc(S(=O)(=O)CCNS(=O)(=O)N2CCCC(C)C2)cc1 (stereo not given) | 2.67% (inactive) |
| Cc1ccc(CN2CCC3(CC2)CC(NC(=O)C2CC2)CCO3)cc1C (stereo not given) | -5.15% (inactive) |
| COc1cccc(-c2cccc3[nH]ccc23)n1 | 35.3% (inactive) |
| CC(C)c1cc(CN(C)C(=O)c2ccc(C#CC(C)(C)O)o2)on1 | 1.77% (inactive) |
| C[C@@H]1CCCCO[C@H](CN(C)C(=O)Nc2ccccc2)[C@H](C)CN([C@H](C)CO)C(=O)c2cc(NC(=O)Nc3ccccc3)ccc2O1 | 72.5% (inactive) |
| Cc1c(C(=O)N2CCCCC2)oc2ccc3c(c12)C(=O)CC1(CCCCCC1)O3 | -112% (active) |
| COc1ccccc1OCc1cc(C(=O)NCCF)n[nH]1 | 35.8% (inactive) |
| COc1ccccc1-n1cc(CNC(=O)c2ccc(=O)n(C)c2)cn1 | 1.65% (inactive) |
| Cc1nn(-c2ccccc2)c(C)c1CCC(=O)Nc1nc(C(C)C)cs1 | -0.863% (inactive) |
| CC1=CC[C@@H]2CN(C(=O)c3cc(C(C)(C)C)[nH]c(=O)n3)C[C@@H]2C1 | 5.83% (inactive) |
| Cc1cc(S(=O)(=O)NCc2ccc3c(c2)OCO3)ccc1-n1cnnn1 | -7.98% (inactive) |
| Cc1cccnc1N1C[C@H]2CN(c3cnn(C)c3)C(=O)[C@@H]2C1 | -73.4% (active) |
| CN(C)C(=O)c1cccc(-c2ccccc2[C@@H]2[C@@H](CO)N(C(=O)C3CCCCC3)[C@H]2C#N)c1 | -9.68% (inactive) |
